Results filed as inconclusive are left out. Entries that show only a call come without a potency. Activity calls are given as the source filed them. The call rests on the fitted dose curve; in most records, active means well fitted inhibition curve with a large enough effect in the repeat runs; inconclusive means weak or mixed curves; inactive means no such curve, though single readings can be large or run the other way.
Potency means the concentration at half of the fitted maximal effect.

The target in the assay is Cytochrome P450 3A4 (Homo sapiens) (UniProt P08684). The assay is described as follows: Cytochrome P450 Family 3 Subfamily A Member 4 (CYP3A4) small molecule antagonists: luciferase reporter qHTS assay (AID 1671201). Further: nearly all actives have a fitted effect of over 50% in size. The conditions noted are these: P450-Glo CYP3A4 enzyme, luciferin luminescence, 1 h; series mostly up to 115 µM. The essentials: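 P450-Glo CYP3A4 system with proluciferin substrate; compounds preincubated 10 min RT with enzyme-substrate mix, then NADPH regeneration added for 1 h RT. Detection reagent 20 min, luminescence read as relative luminescence units.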
Chain of Cytochrome P450 3A4 (Homo sapiens) (P08684 whole entry, looked up): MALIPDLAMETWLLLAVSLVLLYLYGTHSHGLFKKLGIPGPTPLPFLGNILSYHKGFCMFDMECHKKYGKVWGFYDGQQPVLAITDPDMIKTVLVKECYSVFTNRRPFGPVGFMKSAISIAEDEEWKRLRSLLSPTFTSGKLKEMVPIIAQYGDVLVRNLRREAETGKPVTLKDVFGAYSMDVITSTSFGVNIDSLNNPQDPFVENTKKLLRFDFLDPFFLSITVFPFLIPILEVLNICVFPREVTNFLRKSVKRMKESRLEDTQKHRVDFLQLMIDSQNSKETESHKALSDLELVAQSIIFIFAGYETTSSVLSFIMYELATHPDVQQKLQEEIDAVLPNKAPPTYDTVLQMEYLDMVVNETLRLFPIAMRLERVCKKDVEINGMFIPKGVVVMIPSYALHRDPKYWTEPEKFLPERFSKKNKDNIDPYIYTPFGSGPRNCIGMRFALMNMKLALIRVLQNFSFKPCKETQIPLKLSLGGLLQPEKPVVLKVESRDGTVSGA
With `CCOP(=S)(NC(C)C)Oc1ccccc1C(=O)OC(C)C` (configuration not stated), the Potency is 0.71 µM (active). As for `COc1nc(C)nc(NC(=O)NS(=O)(=O)c2ccccc2Cl)n1`, the entry is “inactive”. As to `CNC(=O)Oc1cc(C)cc(C(C)C)c1`, the Potency entry was “inactive”. The entry for `CC(C)=CC1C(C(=O)OC(C#N)c2cccc(Oc3ccccc3)c2)C1(C)C` (configuration not stated) is “inactive”; for `Cc1cnc2c(C(=O)O)c(Cl)ccc2c1` it is “inactive”.

In the case of `[O]=[Cr][O][Cr]=[O]`, the Potency entry is “inactive”. The entry for `COC(=O)c1ccccc1S(=O)(=O)NC(=O)Nc1nc(C)nc(OC)n1` is “inactive”. The entry for `CCNS(=O)(=O)C(F)(F)C(F)(F)C(F)(F)C(F)(F)C(F)(F)C(F)(F)C(F)(F)C(F)(F)F` is “inactive”. As for `ClC1(Cl)C2(Cl)C3(Cl)C4(Cl)C(Cl)(Cl)C5(Cl)C3(Cl)C1(Cl)C5(Cl)C24Cl` (configuration not stated), the entry is “inactive”; as for `CN/C(=N\[N+](=O)[O-])NCc1cnc(Cl)s1`, “inactive”; as for `Oc1cc(Cl)c(Cl)c(Cl)c1Cl`, “inactive”.

On to `CC(C)c1c(CN(C)C(C)Cc2ccccc2)n(C)n(-c2ccccc2)c1=O` (configuration not stated), for which the Potency was 1.74 µM (active). As for `CN1C2CCC(C)(C)C1CC(OC(=O)C(O)(c1cccs1)c1cccs1)C2` (configuration not stated), the Potency was 0.219 µM (active). The entry for `CCC(C)Br` (configuration not stated) is “inactive”. The entry for `CNC(=O)CSP(=O)(OC)OC` is “inactive”; for `CC(=O)C(Cl)C(=O)N(C)C` (configuration not stated) it is “inactive”; for `O=c1[nH]c(Cl)c(Cl)cc1Cl` it is “inactive”. The entry for `CCC(C)Nc1c([N+](=O)[O-])cc(C(C)(C)C)cc1[N+](=O)[O-]` (configuration not stated) is “inactive”. Regarding `C=CC(=O)[O][Sn]([CH2]CCC)([CH2]CCC)[CH2]CCC`, the Potency was 25.2 µM (active). As for `N#CCCl`, the figure is 66 µM (active); as for `O=[N+]([O-])c1cc(C(F)(F)F)c(Cl)c([N+](=O)[O-])c1Nc1ncc(C(F)(F)F)cc1Cl`, 20 µM (active); as for `CC1CN1` (configuration not stated), “inactive”. Consider `CN1C(=O)[C@@H](NC(=O)c2cc3ccccc3[nH]2)N=C(c2ccccc2)c2ccccc21`, for which the Potency entry is “inactive”. For `OCC(Br)CBr` (configuration not stated), the Potency result was “inactive”.

On to `CCCN`, for which the Potency entry was “inactive”.

Take `Clc1cc(Cl)c(-c2cc(Cl)c(Cl)cc2Cl)cc1Cl`: the Potency entry is “inactive”.

On to `c1csc(-c2ccc(-c3cccs3)s2)c1`, for which the Potency result was “inactive”.

With `C=CCBr`, the Potency result was “inactive”. As for `c1ccc(N=NNc2ccccc2)cc1`, the figure is 26 µM (active); as for `BrCCCBr`, “inactive”. Turning to `CCC1COC(Cn2cncn2)(c2ccc(Cl)cc2Cl)O1` (configuration not stated), the Potency is 0.0894 µM (active). As for `CSSC`, the entry is “inactive”.
